Test systems include NCI-H23 lung; NCI-H226 lung; NCI-H322M lung; HOP-62 NSCLC; NCI-H460 lung; HOP-92 NSCLC; NCI-H522 lung; A549/ATCC NSCLC; 786-0 renal; COLO 205 colon; DU-145 prostate; K-562 leukemia; MALME-3M melanoma; MDA-MB-231 breast; RXF 393 renal; SF-268 CNS; SF-539 CNS; UACC-257 melanoma; M14 melanoma; SF-295 CNS.
Holding throughout (assay): NCI-60 one-dose screen, 48 h (100 = growth as untreated, 0 = no growth, -100 = all killed)
Conditions in all cases: 10 µM unless noted

In PubChem BioAssay (NCI) one finds growth data, which are given here for eight compounds.

The panel holds about 83,000 compounds, 20% with a hit somewhere; the sample as a whole holds those more often.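 96-well plates, one dose, 48 hours. Percent growth reported; active if below 10.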 Unmarked numbers belong to inactive results. Calls of active or inactive are those of the source.

As to `CCN(CC)CCCNc1cccc2c(C)cc(OC)nc12`, the growth with NCI-H23 lung was 90.5%; in the experiment on NCI-H226 lung, 91%; in the experiment with NCI-H322M lung, 93.6%; in the experiment on HOP-62 NSCLC it was 98.8%; with NCI-H460 lung, 100%; in the experiment on HOP-92 NSCLC, 58.4%. The growth with NCI-H522 lung was 87.5%; with A549/ATCC NSCLC it was 94.8%; in the experiment with 786-0 renal, 94.6%; in the experiment with COLO 205 colon it was 87.4%; in the experiment with DU-145 prostate it was 114%; with K-562 leukemia, 92.3%. Further, the growth with MALME-3M melanoma was 107%; in the experiment with MDA-MB-231 breast, 81%; with RXF 393 renal, 93.9%; in the experiment on SF-268 CNS, 104%; with SF-539 CNS, 88.8%; in the experiment with UACC-257 melanoma, 98.9%. For the same compound, in the experiment on M14 melanoma, the growth is 93.2%.

For the compound `COc1ccc(NC(=O)C2c3ccccc3C(=O)N(CC(C)C)C2c2cccs2)cc1` (centres undefined), the growth is 95.2% in the experiment with NCI-H23 lung; 92.7% in the experiment with NCI-H226 lung; 110% with NCI-H322M lung; 90.1% in the experiment on HOP-62 NSCLC; 94.3% in the experiment with NCI-H460 lung; 94.1% in the experiment with HOP-92 NSCLC. The growth was 92.3% in the experiment on NCI-H522 lung; 89.5% in the experiment on A549/ATCC NSCLC; 98.8% in the experiment on 786-0 renal; 105% in the experiment with COLO 205 colon; 98.9% with DU-145 prostate; 88.8% in the experiment with K-562 leukemia. Moreover, the growth in the experiment with MALME-3M melanoma was 113%; with MDA-MB-231 breast, 92.1%; in the experiment with RXF 393 renal it was 79.2%; in the experiment on SF-268 CNS, 95.1%; in the experiment on SF-539 CNS, 98.9%; in the experiment on UACC-257 melanoma, 97.2%. Further, the growth with M14 melanoma was 106%.

On to `COc1ccc2[nH]cc(/C=C3\C(=O)Nc4ccccc43)c2c1`, for which the growth is 42.3% with NCI-H23 lung; 62.1% in the experiment with NCI-H226 lung; 37.8% with NCI-H322M lung; 28.8% in the experiment on HOP-62 NSCLC; 26% in the experiment on NCI-H460 lung; 31.3% in the experiment with HOP-92 NSCLC. For the same compound, the growth is 17.5% with NCI-H522 lung; 26.5% with A549/ATCC NSCLC; 53.8% in the experiment on 786-0 renal; 40.6% in the experiment with COLO 205 colon; 47.1% in the experiment with DU-145 prostate; 3.31% (active) in the experiment on K-562 leukemia. Also, the growth with MALME-3M melanoma is 57.5%; in the experiment with MDA-MB-231 breast it was 38.9%; in the experiment on RXF 393 renal it was 33.3%; with SF-268 CNS, 62.5%; with SF-295 CNS, 45.5%; in the experiment with SF-539 CNS it was 25.8%. The growth with UACC-257 melanoma was 28.2%; in the experiment with M14 melanoma, 11%.

With `C=CCn1c(SCC(=O)Nc2ccc(/C(C)=N\O)cc2)nnc1-c1cc(-c2ccc(Cl)cc2)nc2ccccc12`, the growth with NCI-H23 lung was 24.1%; with NCI-H226 lung, 50.7%; in the experiment on NCI-H322M lung, 26.2%; in the experiment on HOP-62 NSCLC it was 49.6%; with NCI-H460 lung, 17.2%; in the experiment with HOP-92 NSCLC, 50.4%. The growth with NCI-H522 lung is 22.4%; with A549/ATCC NSCLC, 19.4%; in the experiment on 786-0 renal, 23%; in the experiment with COLO 205 colon, 27.8%; in the experiment with DU-145 prostate it was 48.5%; in the experiment with K-562 leukemia, 13.4%. Moreover, the growth with MALME-3M melanoma was 71.7%; in the experiment with MDA-MB-231 breast, 35%; in the experiment with RXF 393 renal, 47%; with SF-268 CNS it was 38.2%; with SF-539 CNS it was 15.8%; in the experiment on UACC-257 melanoma, 47.9%. In addition, the growth with M14 melanoma is 20.4%.

As for `NS(=O)(=O)c1ccc(N2N=C(c3cccs3)CC2c2ccccc2O)cc1` (centres undefined), the growth was 28.1% with NCI-H23 lung; 19.2% with NCI-H226 lung; 25.4% in the experiment with NCI-H322M lung; 24.4% in the experiment on HOP-62 NSCLC; -0.156% (active) with NCI-H460 lung; -8.37% (active) with HOP-92 NSCLC. Moreover, the growth in the experiment with NCI-H522 lung was -23.9% (active); in the experiment with A549/ATCC NSCLC, 7.33% (active); with 786-0 renal, 10.8%; with COLO 205 colon it was -73.7% (active); with DU-145 prostate, -45% (active); in the experiment on K-562 leukemia, 4.59% (active). Further, the growth is 47.9% with MALME-3M melanoma; -19.3% (active) in the experiment on MDA-MB-231 breast; 27.1% with RXF 393 renal; 7.15% (active) with SF-268 CNS; 1.4% (active) in the experiment with SF-295 CNS; -23.5% (active) in the experiment on SF-539 CNS. In addition, the values for the growth with UACC-257 melanoma and in the experiment on M14 melanoma were 33.2% and 0.852% (active), respectively.

In the case of `Cc1cc(-c2nnc(/C=C/c3ccc4c(c3)OCO4)o2)n[nH]1`, the growth in the experiment on NCI-H23 lung is 77.7%; in the experiment on NCI-H226 lung, 95.2%; in the experiment on NCI-H322M lung it was 66.5%; in the experiment on HOP-62 NSCLC it was 78.5%; in the experiment on NCI-H460 lung, 84.3%; in the experiment with HOP-92 NSCLC, 80.7%. The growth in the experiment on NCI-H522 lung is 15.2%; with A549/ATCC NSCLC it was 58.7%; in the experiment on 786-0 renal, 97.2%; in the experiment on COLO 205 colon it was 61.6%; with DU-145 prostate, 83.4%; in the experiment on K-562 leukemia, 23.5%. Further, the growth in the experiment on MALME-3M melanoma is 49.4%; in the experiment with MDA-MB-231 breast, 54.4%; in the experiment with RXF 393 renal, 85.5%; in the experiment with SF-268 CNS it was 74.9%; with SF-539 CNS, 46.3%; with UACC-257 melanoma it was 78.1%. The growth in the experiment on M14 melanoma was 46.3%.

Turning to `CCCCNCCC(O)c1cc2ccc(C(F)(F)F)cc2c2cc(C(F)(F)F)ccc12` (centres undefined), the growth with NCI-H23 lung is -75.3% (active); with NCI-H226 lung, -70.7% (active); in the experiment with NCI-H322M lung it was -37.6% (active); in the experiment with HOP-62 NSCLC, -91.3% (active); in the experiment with NCI-H460 lung, -74.5% (active); in the experiment on HOP-92 NSCLC, -80.6% (active). Besides, the growth is -83% (active) with NCI-H522 lung; -87.5% (active) in the experiment with A549/ATCC NSCLC; -85.3% (active) in the experiment with 786-0 renal; -88.6% (active) with COLO 205 colon; -93.4% (active) with DU-145 prostate; -72.1% (active) in the experiment on K-562 leukemia. The growth in the experiment with MALME-3M melanoma is -59.5% (active); with MDA-MB-231 breast, -73.3% (active); in the experiment on RXF 393 renal, -90.8% (active); in the experiment on SF-268 CNS, -88% (active); in the experiment on SF-539 CNS, -81.8% (active); in the experiment on UACC-257 melanoma, -75.5% (active). Also, in the experiment with M14 melanoma, the growth was -84.6% (active).

Take `CCOC(C)(c1ccc(Cl)cc1)C1CCNCC1` (centres undefined): the growth was 101% in the experiment with NCI-H23 lung; 116% in the experiment with NCI-H226 lung; 105% with NCI-H322M lung; 93.3% in the experiment with HOP-62 NSCLC; 70.3% with NCI-H460 lung; 85.2% in the experiment with HOP-92 NSCLC. In addition, the growth in the experiment with NCI-H522 lung is 107%; with A549/ATCC NSCLC, 67.9%; with 786-0 renal, 91.9%; in the experiment on COLO 205 colon it was 118%; with DU-145 prostate, 102%; in the experiment with K-562 leukemia it was 65.3%. Also, the growth is 99.9% with MALME-3M melanoma; 102% in the experiment on MDA-MB-231 breast; 109% in the experiment with RXF 393 renal; 115% in the experiment with SF-268 CNS; 88.1% with SF-539 CNS; 78.2% in the experiment with UACC-257 melanoma. Also, the growth in the experiment with M14 melanoma is 86.6%.
